In PubChem BioAssay AID431 (Sanford-Burnham Center for Chemical Genomics, 2006):
The whole screen tested about 63,000 compounds, of which about 1,100 (1.7%) were called active. Shown is part of a subset that was picked to be rich in actives. Potency and affinity values are given separately. Unmarked numbers belong to inactive results.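 How the source made its calls: active means compounds whose percent cytotoxicity in the single-dose primary screen, scaled between solvent and toxic-drug controls, exceeds 50; inactive means the rest.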

Assay: cytotoxicity in KRAS-transformed pancreatic duct cells, primary screen, cell-based, fluorescence, HTS (AID 431);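 further: 0% = DMSO solvent wells and 100% = doxorubicin-treated wells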
Settings: HPDE-C7K KRASV12 cells, Alamar Blue viability, 48 h; at 10 µM; active compounds read high

Question: With CCOC(=O)c1sc(NC(=O)CSc2nc3c(cc2C#N)CCC3)c(C#N)c1C as the molecule, how does the cytotoxicity read?
Answer: -0.1%

Question: For CC(=O)c1ccc(C(=O)Nc2nnc(-c3ccc(Cl)cc3)o2)cc1, which cytotoxicity is on record?
Answer: 44.7%

Question: With O=C(c1noc2c1CCCC2)N1CCN(C(c2ccccc2)c2ccccc2)CC1 as the molecule, how does the cytotoxicity read?
Answer: 2.5%

Question: With CCc1oc(C(=O)O)cc1CN(CC)CC as the molecule, how does the cytotoxicity read?
Answer: -3.6%

Question: With Cc1onc(-c2ccccc2Cl)c1C(N)=O as the molecule, how does the cytotoxicity read?
Answer: 8%

Question: For CS(=O)(=O)N1CCC(NC(=O)Cc2ccccc2)CC1, which cytotoxicity is on record?
Answer: -2.1%

Question: Which cytotoxicity does the source give for CS(=O)(=O)N(CC(=O)NCc1ccc2c(c1)OCO2)Cc1ccc(Cl)cc1 here?
Answer: -14.6%

Question: With COc1ccccc1-c1nnc(NC(=O)c2ccc(S(=O)(=O)N(C)C)cc2)o1 as the molecule, how does the cytotoxicity read?
Answer: -3.2%

Question: Which cytotoxicity does the source give for Cc1cc(C)c2c(CN3CCN(C)CC3)cc(=O)oc2c1 here?
Answer: 9.6%

Question: Which cytotoxicity does the source give for O=C(Cn1c(=O)sc2ccccc21)Nc1ccccc1C(=O)O here?
Answer: 18.1%

Question: For Cn1c(=O)c2c(nc(NCc3cccnc3)n2Cc2cccc(C(F)(F)F)c2)n(C)c1=O, which cytotoxicity is on record?
Answer: -17.6%

Question: With CCn1c(SCC(=O)N2CCc3ccccc32)nnc1-c1ccncc1 as the molecule, how does the cytotoxicity read?
Answer: -9.5%

Question: With O=C(c1ccco1)N1CCN(c2ncnc3c2cnn3-c2ccccc2)CC1 as the molecule, how does the cytotoxicity read?
Answer: -0.8%

Question: For O=C(Nc1ncc(Br)s1)C1CCCN1S(=O)(=O)c1cccc2cccnc12 (stereo not given), which cytotoxicity is on record?
Answer: -12.6%

Question: Which cytotoxicity does the source give for O=C(CSCc1ccccc1)Nc1nccs1 here?
Answer: -4.5%

Question: With CSc1nc2ccc(S(=O)(=O)NC3CCCCC3)cc2s1 as the molecule, how does the cytotoxicity read?
Answer: 6.2%

Question: Which cytotoxicity does the source give for Cc1ccccc1C(=O)N1CCC(C(=O)Nc2cccc(F)c2)CC1 here?
Answer: 3%

Question: For O=C(CSc1ncc(-c2ccc(F)cc2)n1Cc1ccco1)Nc1ccc2c(c1)OCO2, which cytotoxicity is on record?
Answer: 86.3% (active)

Question: Which cytotoxicity does the source give for CCOC(=O)C1=C(N)n2c(s/c(=C/c3ccco3)c2=O)=C(C(=O)OC)C1c1ccco1 (stereo not given) here?
Answer: 73.7% (active)

Question: Which cytotoxicity does the source give for CC(C)CCn1c(NCCc2ccccc2)nc2c1c(=O)n(C)c(=O)n2C here?
Answer: 0.9%

Question: With CC(C)(C)C1CCc2onc(C(=O)NCc3ccc(F)cc3)c2C1 (stereo not given) as the molecule, how does the cytotoxicity read?
Answer: -7%

Question: With Cc1ccc(-c2n[nH]c(=O)c3ccccc23)cc1N as the molecule, how does the cytotoxicity read?
Answer: 1.4%

Question: With O=S(=O)(Nc1cccc(-c2cn3ccsc3n2)c1)c1ccc(F)cc1 as the molecule, how does the cytotoxicity read?
Answer: 42.2%

Question: For CCOC(=O)C1=C(CSc2nc3c(cc2C#N)CN(C)CC3)OC(N)=C(C#N)C1c1ccccc1 (stereo not given), which cytotoxicity is on record?
Answer: 14.3%

Question: Which cytotoxicity does the source give for COc1ccc(S(=O)(=O)C(C#N)c2nc3ccccc3nc2N2CCCCC2)cc1 (stereo not given) here?
Answer: 3.2%

Question: Which cytotoxicity does the source give for Cc1ccc(-c2nc(NCCN3CCOCC3)c3ccccc3n2)cc1 here?
Answer: 40.5%

Question: Which cytotoxicity does the source give for COc1ccc(S(=O)(=O)N(C)CC(=O)N2CCC(C)CC2)cc1Cl here?
Answer: 9.5%

Question: With C=CCN1C(=O)c2ccccc2Sc2ccc(C(=O)N3CCN(C)CC3)cc21 as the molecule, how does the cytotoxicity read?
Answer: -13.7%

Question: With Cc1ccc(NC(=O)c2oc3ccccc3c2NC(=O)c2ccc3c(c2)OCO3)cc1 as the molecule, how does the cytotoxicity read?
Answer: -7.7%

Question: For COc1cc(C2CC(=O)c3c([nH]c(C(=O)OCCOC(C)C)c3C)C2)cc(OC)c1OC (stereo not given), which cytotoxicity is on record?
Answer: 5.8%

Question: With CC(C)N=c1cc2n(-c3ccc(Cl)cc3)c3ccccc3nc-2cc1Nc1ccc(Cl)cc1 as the molecule, how does the cytotoxicity read?
Answer: 68.8% (active)

Question: Which cytotoxicity does the source give for CSCSC1=C(C#N)C(c2ccccc2Cl)C(C(C)=O)=C(C)N1 (stereo not given) here?
Answer: 23.4%

Question: For Cc1ccc(C)c(S(=O)(=O)C(C#N)c2nc3ccccc3nc2N2CCCC2)c1 (stereo not given), which cytotoxicity is on record?
Answer: 14.7%

Question: Which cytotoxicity does the source give for COCCCNC(=O)c1c(N)n(/N=C/c2cccnc2)c2nc3ccccc3nc12 here?
Answer: 22.5%

Question: With Cc1cccn2c(=O)c(C=Nc3ccccc3)c(NCc3ccco3)nc12 as the molecule, how does the cytotoxicity read?
Answer: -13.4%

Question: With Cc1cccc(N2CCN(C(=O)CCn3c(=S)[nH]c4cc5c(cc4c3=O)OCO5)CC2C)c1 (stereo not given) as the molecule, how does the cytotoxicity read?
Answer: 62.5% (active)

Question: Which cytotoxicity does the source give for N#Cc1ccc(NC(=O)c2cc3cc4c5c(c3oc2=N)CCCN5CCC4)cc1 here?
Answer: 12.7%

Question: Which cytotoxicity does the source give for CN1CCN(S(=O)C23CC4CC(CC(C4)C2)C3)CC1 (stereo not given) here?
Answer: -18.9%

Question: Which cytotoxicity does the source give for COc1ccc(C(=O)OCCN2C(=O)c3ccccc3C2=O)cc1 here?
Answer: 1.1%

Question: For CCCc1cc(C(=O)Nc2ccc(C)cc2)no1, which cytotoxicity is on record?
Answer: -1.5%

Question: With CC(=O)c1ccc(Oc2cc(C)nc(-n3nc(C)cc3C)n2)cc1 as the molecule, how does the cytotoxicity read?
Answer: 56.4% (active)

Question: Which cytotoxicity does the source give for COC(=O)COc1ccc(S(=O)(=O)Nc2cc(OC)ccc2OC)cc1 here?
Answer: 0%

Question: With O=C(c1ccco1)N1c2ccccc2Sc2ccccc21 as the molecule, how does the cytotoxicity read?
Answer: 4.1%

Question: With COc1ccc(-n2ccnc2SCC(=O)NCc2ccc3c(c2)OCO3)cc1 as the molecule, how does the cytotoxicity read?
Answer: 3.4%

Question: With Cc1ccc(-c2nnn(CC(=O)N(Cc3cccs3)C(C(=O)NC(C)(C)C)c3ccco3)n2)o1 (stereo not given) as the molecule, how does the cytotoxicity read?
Answer: -2.9%

Question: For COc1ccccc1N1CCN(c2nc(N)c(C#N)c(CC#N)c2C#N)CC1, which cytotoxicity is on record?
Answer: -4.3%

Question: With Cc1cnc(C(=O)Nc2ccccc2C(=O)N2CCOCC2)cn1 as the molecule, how does the cytotoxicity read?
Answer: 1.7%

Question: With CC1=C(C(=O)Nc2ccccc2)C(c2ccco2)C(C#N)=C(SCC(=O)OC(C)C)N1 (stereo not given) as the molecule, how does the cytotoxicity read?
Answer: 49.2%

Question: For COc1ccc(/C=N/n2cnnc2SCc2ccccc2)cc1, which cytotoxicity is on record?
Answer: 5.9%

Question: Which cytotoxicity does the source give for CC(=O)O[C@]1(C(C)=O)CC[C@H]2[C@@H]3C=C(Cl)C4=CC(=O)CC[C@]4(C)[C@H]3CC[C@@]21C here?
Answer: 76.4% (active)
